From PubChem BioAssay
PLK1 PBD block = qHTS for Inhibitors of PLK1-PDB (polo-like kinase 1 - polo-box domain): Primary Screen | Serine/threonine-protein kinase PLK1 (Homo sapiens), P53350 | Plk1 PBD binding of FITC phosphopeptide, fluorescence polarization | Potency, µM, actives largely listed as inhibitors | hit rate 2.8% among 360,000 | AID 720504, 2013; note: series mostly up to about 57 µM; nearly all actives have a fitted effect of over 65% in size
PI5P4Ka inh = qHTS for Inhibitors of phosphatidylinositol 5-phosphate 4-kinase (PI5P4K); hit rate 1.2% among 330,000; AID 652105, 2013; PI5P4Kalpha enzyme, ADP-Glo luminescence, 60 min; stronger effect = lower value; Phosphatidylinositol 5-phosphate 4-kinase type-2 alpha (Homo sapiens), P48426; max response, %; active = max response of -50% or lower; inconclusive = between -30% and -50%; inactive = -30% or higher; note: value at the top dose of about 77 µM
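Enzyme plus substrate dispensed, test compounds pinned in, then ATP (5 microM final) added. After 60 min at RT, ADP-Glo reagent 1 for 45 min and reagent 2 for 30 min preceded luminescence imaging.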
G9a block = qHTS Assay for Inhibitors of Histone Lysine Methyltransferase G9a; Histone-lysine N-methyltransferase EHMT2 (Homo sapiens), Q96KQ7; G9a H3K9 monomethylation, AlphaScreen, 2 h; Potency, µM (titrated, usually from 102 µM), actives largely listed as inhibitors; hit rate 8.8% among 350,000; AID 504332, 2011; note: nearly all actives have a fitted effect of over 75% in size
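AlphaScreen detection with an anti-monomethyl H3K9 antibody quantified product after a 2 h room-temperature reaction containing 500 nM biotinylated H3K9 peptide, 20 µM SAM and 20 nM enzyme, which had been preincubated 15 min with compound.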
HP1b binding inh = HTS for Inhibitors of HP1-beta Chromodomain Interactions with Methylated Histone Tails. AlphaScreen HP1-beta / biotin-H3K9me3 peptide binding. Chromobox protein homolog 1 (Homo sapiens), P83916. hit rate 0.56% among 390,000. Potency, µM (series often up to 114 µM), actives largely listed as inhibitors; note: nearly all actives have a fitted effect of over 70% in size
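HP1-beta protein (50 nM final) preincubated 30 min at room temperature with biotinylated H3(1-18)K9me3 peptide (50 nM) in PBS pH 7.4, 0.01% Tween-20, then compound added for 30 min. AlphaScreen streptavidin donor/nickel chelate acceptor beads (10 ug/mL final), 30 min dark, luminescence read.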
JMJD2A Tudor inh = qHTS Assay for Inhibitors of JMJD2A-Tudor Domain; AlphaScreen JMJD2A-Tudor / H3K4me3 peptide binding; Potency, µM (top dose mostly 114 µM), usual class: inhibitors; hit rate 4.4% among 390,000; AID 504339, 2011; note: nearly all actives have a fitted effect of over 50% in size
Target sequence (O75164 whole entry, looked up, the tested form may be a part): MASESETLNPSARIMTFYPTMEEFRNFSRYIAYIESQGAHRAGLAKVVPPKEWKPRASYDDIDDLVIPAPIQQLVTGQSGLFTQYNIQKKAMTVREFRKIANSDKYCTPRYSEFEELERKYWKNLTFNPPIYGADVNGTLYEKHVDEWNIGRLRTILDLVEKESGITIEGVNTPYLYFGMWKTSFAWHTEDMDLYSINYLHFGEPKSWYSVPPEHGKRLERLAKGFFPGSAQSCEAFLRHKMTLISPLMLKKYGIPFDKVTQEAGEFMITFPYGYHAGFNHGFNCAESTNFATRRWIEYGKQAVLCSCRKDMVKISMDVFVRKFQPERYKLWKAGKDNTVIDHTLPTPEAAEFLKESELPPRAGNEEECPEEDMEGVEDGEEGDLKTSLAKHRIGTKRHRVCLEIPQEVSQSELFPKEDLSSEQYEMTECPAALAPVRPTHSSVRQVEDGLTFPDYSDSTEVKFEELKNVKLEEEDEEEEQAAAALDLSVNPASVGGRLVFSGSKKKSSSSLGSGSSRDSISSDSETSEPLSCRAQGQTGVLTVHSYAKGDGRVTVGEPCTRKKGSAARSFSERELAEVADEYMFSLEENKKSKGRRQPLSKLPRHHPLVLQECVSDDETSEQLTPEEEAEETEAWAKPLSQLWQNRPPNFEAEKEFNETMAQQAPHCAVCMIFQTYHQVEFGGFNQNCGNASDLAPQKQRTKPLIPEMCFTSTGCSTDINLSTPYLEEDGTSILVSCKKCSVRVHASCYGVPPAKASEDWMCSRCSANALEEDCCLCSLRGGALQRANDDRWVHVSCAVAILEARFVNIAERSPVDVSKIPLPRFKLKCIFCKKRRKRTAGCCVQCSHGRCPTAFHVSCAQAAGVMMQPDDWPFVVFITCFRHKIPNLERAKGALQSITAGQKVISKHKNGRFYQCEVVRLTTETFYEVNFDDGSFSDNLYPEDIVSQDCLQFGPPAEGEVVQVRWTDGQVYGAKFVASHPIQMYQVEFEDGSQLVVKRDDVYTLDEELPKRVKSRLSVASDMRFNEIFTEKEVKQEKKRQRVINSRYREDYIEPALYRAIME
BAZ2B inh = qHTS Assay for Inhibitors of BAZ2B | Bromodomain adjacent to zinc finger domain protein 2B (Homo sapiens), Q9UIF8 | AlphaScreen BAZ2B-H3K14Ac peptide displacement | Potency, µM (top dose mostly 114 µM), hits mostly inhibitors | hit rate 4.4% among 360,000; note: nearly all actives have a fitted effect of over 60% in size
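Multi-concentration screen (max 110 uM) measuring displacement of acetylated histone H3 peptide from BAZ2B by AlphaScreen, using 50 nM protein, 50 nM peptide and 10 ug/mL streptavidin donor plus Ni-chelate acceptor beads.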
Large screens that a line does not name were inactive. Compounds with a hit are over-represented: about 12% of the library has one in this group of screens. Unless noted, calls come from the whole dose curve; as a rule, active = well fitted curve in the direction sought with a large enough effect; inconclusive = small, poorly fitted or top-dose-only effect, or another doubt; inactive = no such curve, though single readings can be large; an effect the other way counts as inactive or inconclusive.

Cc1ccc(N2CCN(c3cc(C)nc4c(-c5ccc(Cl)cc5)c(C)nn34)CC2C)cc1 (stereo not drawn)	none (no result: PLK1 PBD block, PI5P4Ka inh)
Cc1cccc(OCC(=O)N(Cc2ccc(F)cc2)C2CCS(=O)(=O)C2)c1C (stereo not drawn)	BAZ2B inh inconclusive
CCCCCn1cnc2c(=S)nc(N)[nH]c21	PLK1 PBD block inconclusive, PI5P4Ka inh inconclusive, G9a block 8.9µM, HP1b binding inh inconclusive, JMJD2A Tudor inh 18µM, BAZ2B inh inconclusive
Cc1ccc(OCC(=O)Nc2ccc(N3CCN(C(=O)c4ccco4)CC3)cc2)cc1C	none
CC(NS(=O)(=O)c1ccccc1)C(=O)NC1CCCC1 (stereo not drawn)	PLK1 PBD block inconclusive
CCOC(=O)c1sc2nc3c(SCC(=O)O)cc(C(=O)c4ccccc4O)cn3c(=O)c2c1C	G9a block 31.6µM, HP1b binding inh inconclusive, JMJD2A Tudor inh 10µM, BAZ2B inh 15.8µM
COc1ccc(C(=O)NC(=S)NNC(=O)Cc2cccs2)cc1	G9a block 11µM, JMJD2A Tudor inh inconclusive
COc1ccc(OC)c(CNS(=O)(=O)c2c(C)nc3scc(C)n3c2=O)c1	none (no result: G9a block)
CN1CCN(C(=O)/C(=C/c2cn(S(=O)(=O)N(C)C)c3ccccc23)NC(=O)c2ccccc2)CC1	none
COc1ccc(C2C(C(=O)c3cccs3)=C(O)C(=O)N2c2nncs2)cc1 (stereo not drawn)	PLK1 PBD block inconclusive, G9a block 45µM, JMJD2A Tudor inh inconclusive, BAZ2B inh inconclusive (no result: PI5P4Ka inh)
COc1ccccc1NC(=O)Cn1c(=O)n(Cc2ccccc2)c(=O)c2c1c1cc(C)ccc1n2C	none (no result: PLK1 PBD block, PI5P4Ka inh)
C=CCn1c(SCC(C)=O)nc2scc(-c3ccco3)c2c1=O	PLK1 PBD block inconclusive, PI5P4Ka inh -55, G9a block 7.9µM, HP1b binding inh inconclusive, JMJD2A Tudor inh 50µM, BAZ2B inh 45µM
O=C(COc1ccccc1)NC1CCSc2ccccc21 (stereo not drawn)	G9a block 6.3µM
O=C1CN(C(=O)COc2ccc(Br)cc2F)c2ccccc2N1	G9a block 45µM
CC1CCN(C(=O)Cn2cc(SCC(=O)NCC3CCCO3)c3ccccc32)CC1 (stereo not drawn)	none
CC1(C)NC(C(=O)O)Cc2c1[nH]c1ccccc21 (stereo not drawn)	G9a block 25µM
Cc1cccc2nc(Cn3c(=O)n(-c4ccc(Cl)cc4)c(=O)c4c5c(sc43)CCC5)cc(=O)n12	none (no result: PLK1 PBD block, PI5P4Ka inh)
CCN1C(C(=O)c2ccccc2)=C(OC(=O)COc2ccccc2)c2ccccc2S1(=O)=O	G9a block 13µM, JMJD2A Tudor inh 35µM, BAZ2B inh inconclusive (no result: PLK1 PBD block, PI5P4Ka inh)
NS(=O)(=O)c1ccc(CCNC(=O)CSc2ccsc2[N+](=O)[O-])cc1	PI5P4Ka inh -67
C=CCc1cccc2cc(C(=O)N3CCN(C(=O)c4ccco4)CC3)c(=O)oc12	G9a block 45µM (no result: PI5P4Ka inh)
CNc1ccc(Br)cc(C(=O)/C=C/c2ccc(Cl)cc2Cl)c1=O	PLK1 PBD block inconclusive, G9a block 35.5µM, HP1b binding inh inconclusive, JMJD2A Tudor inh 56.2µM, BAZ2B inh inconclusive
COc1ccccc1-c1cncnc1NCc1cccs1	none (no result: PLK1 PBD block, PI5P4Ka inh, HP1b binding inh, JMJD2A Tudor inh, BAZ2B inh)
O=C(O)c1cccc(-c2ccc(/C=N/Nc3nn[nH]n3)o2)c1	PI5P4Ka inh inconclusive, G9a block 45µM, JMJD2A Tudor inh 56µM, BAZ2B inh 56µM
CC(=O)c1cc(-c2ccccc2)n(CC(=O)NC(C)(C)C)c1C	BAZ2B inh 50µM
O=C(O)C1CC=CCC1C(=O)Nc1cccc(F)c1 (stereo not drawn)	G9a block inconclusive (no result: PI5P4Ka inh)
CCN1CCCc2cc(CN(CCN3CCOCC3)C(=S)Nc3cc(F)cc(F)c3)ccc21	G9a block 15.8µM, HP1b binding inh inconclusive, JMJD2A Tudor inh 35.5µM, BAZ2B inh 10µM
Cn1ncc(Br)c1N1C(=O)CCC1=O	none (no result: G9a block)
COc1cc(/C=C/C(=O)OCC(=O)Nc2cc(C)on2)ccc1OCC#N	none
O=S(=O)(Nc1c(Br)cc(Br)c2cccnc12)C1CC1	JMJD2A Tudor inh 25µM (no result: PLK1 PBD block, PI5P4Ka inh, G9a block, BAZ2B inh)
O=C(NCC(c1ccco1)N1CCc2ccccc21)c1ccccc1Br (stereo not drawn)	JMJD2A Tudor inh inconclusive, BAZ2B inh inconclusive
Cc1ccc(C(=O)Nc2ccc(N3CCN(C(=O)c4ccco4)CC3)cc2)cc1	PLK1 PBD block inconclusive, JMJD2A Tudor inh 79µM
Cc1cc(Br)cn2c(Cc3ccsc3)c(-c3ccc(F)cc3)nc12	PLK1 PBD block inconclusive (no result: G9a block, HP1b binding inh, JMJD2A Tudor inh, BAZ2B inh)
COc1ccc(-c2ccc(CCC(=O)O)n2-c2ccccc2C(F)(F)F)cc1	G9a block inconclusive, JMJD2A Tudor inh inconclusive, BAZ2B inh inconclusive (no result: PLK1 PBD block, PI5P4Ka inh)
COc1ccccc1NC1=C(Cl)C(=O)N(C2CCCCC2)C1=O	G9a block 45µM, JMJD2A Tudor inh inconclusive, BAZ2B inh inconclusive
CCc1nc(NCc2ccco2)c2oc3ccccc3c2n1	G9a block inconclusive, BAZ2B inh 79µM
COc1ccc(C(=O)OC2=C(C(=O)c3ccccc3)N(C)S(=O)(=O)c3ccccc32)cc1OC	G9a block 20µM, BAZ2B inh inconclusive (no result: PLK1 PBD block, PI5P4Ka inh)
O=C(O)c1ccccc1Nc1ccc2nonc2c1[N+](=O)[O-]	G9a block inconclusive
CCCCCOc1ccc(Cn2c(=O)oc3ccc(C)cc32)cc1OC	none (no result: PLK1 PBD block, PI5P4Ka inh)
CCc1ccc(Nc2n[n+](-c3ccccc3)c(-c3ccc(OC)c(Br)c3)s2)cc1	PLK1 PBD block inconclusive, G9a block 35µM, BAZ2B inh inconclusive
CC1(C)CC(=O)c2cc(NC(=O)c3ccccc3)c(=O)oc2C1	PLK1 PBD block 27µM, JMJD2A Tudor inh 79µM
